Structures can show the parent of a compound that is named as a salt.
These compounds were tested on Clostridium sporogenes DSM 1664 (assay: growth (OD595) fold change vs plate DMSO controls (fold change (ratio)); higher = more growth). Settings: incubation time: 27 h, anaerobic, 37 °C.
How it was run: (§1)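 Absorbance at 595 nm was read after shaking the anaerobic mGAM cultures, which had grown in 96-well plates for 27 h at 37 °C. After blank subtraction and background correction against 20 µM compound solutions in water, a calibration factor of 5 gave OD values. Growth is the fold change against the median of the plate's DMSO controls. Values are the mean of 2 biological replicates, with fold changes above 1.5 set to NA.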

SMILES | growth
O=C1CN(/N=C/c2ccc(-c3ccc([N+](=O)[O-])cc3)o2)C(=O)N1 [Dantrolene sodium salt] (20 µM) | 1.04
CN1CCCN=C1/C=C/c1cccs1 [Pyrantel tartrate] (20 µM) | 1.14
C[C@H](CCc1ccccc1)NC[C@H](O)c1ccc(O)c(C(N)=O)c1 [Dilevalol] (20 µM) | 1.02
CN1CCC(=C2c3ccccc3CCc3sccc32)CC1 [Pizotifen malate] (20 µM) | 1.3
CCOC(=O)c1ccc(C#Cc2ccc3c(c2)C(C)(C)CCS3)nc1 [Tazarotene] (20 µM) | 1.02
CCC(=O)OCC(=O)[C@@]1(OC(=O)CC)[C@@H](C)C[C@H]2[C@@H]3CCC4=CC(=O)C=C[C@]4(C)[C@@]3(Cl)[C@@H](O)C[C@@]21C [Beclomethasone dipropionate] (20 µM) | 1.19
CC1=NN(c2ccccc2)C(=O)C1 [Edaravone] (20 µM) | 0.889
CO/N=C(\C(=O)N[C@@H]1C(=O)N2C(C(=O)OCOC(=O)C(C)(C)C)=C(/C=C\c3scnc3C)CS[C@H]12)c1csc(N)n1 [Cefditoren Pivoxil] (20 µM) | 0.809
Nc1ncnc2c1ncn2[C@@H]1O[C@H](CO)[C@@H](O)[C@@H]1O [Vidarabine] (20 µM) | 1.1
O=C(O)c1ccccc1Nc1cccc(C(F)(F)F)c1 [Flufenamic acid] (20 µM) | 1.16
CCc1ccc(CCOc2ccc(CC3SC(=O)NC3=O)cc2)nc1 (stereo not given) [Pioglitazone] (20 µM) | 1.3

Each compound was assayed on Escherichia coli IAI1 in the same assay as above. Settings: incubation time: 27 h, anaerobic, 37 °C.
How it was run: as §1

SMILES | growth
CCCCCCCCCCCCCCCCCCCCCC(=O)Nc1ccn([C@@H]2O[C@H](CO)[C@@H](O)[C@@H]2O)c(=O)n1 [Enocitabine] (20 µM) | 0.973
COCC1=C(C(=O)OC(C)OC(=O)OC(C)C)N2C(=O)[C@@H](NC(=O)/C(=N\OC)c3csc(N)n3)[C@H]2SC1 (stereo not given in full) [Cefpodoxime proxetil] (20 µM) | 1.01
COc1cccc2c1C(=O)c1c(O)c3c(c(O)c1C2=O)C[C@@](O)(C(=O)CO)C[C@@H]3O[C@H]1C[C@H](N)[C@@H](O)[C@H](C)O1 [Epirubicin hydrochloride] (20 µM) | 0.0185
CN1CCCN(C(c2ccccc2)c2ccc(Cl)cc2)CC1 (stereo not given) [Homochlorcyclizine dihydrochloride] (20 µM) | 0.99
COc1ccc(/C=C/C(=O)Nc2ccccc2C(=O)O)cc1OC [Tranilast] (20 µM) | 1.07
CC(C)Nc1ncccn1 [Isaxonine] (20 µM) | 0.989
CC(=O)N[C@@H](CS)C(=O)O [Acetylcysteine] (20 µM) | 1.07
C=C1C[C@@]23CC[C@H]4[C@@](C)(CCC[C@@]4(C)C(=O)O[C@@H]4O[C@H](CO)[C@@H](O)[C@H](O)[C@H]4O)[C@@H]2CC[C@]1(O[C@@H]1O[C@H](CO)[C@@H](O)[C@H](O)[C@H]1O[C@@H]1O[C@H](CO)[C@@H](O)[C@H](O)[C@H]1O)C3 [Stevioside] (50 µM) | 1
Nc1ccc(S(=O)(=O)Nc2nccs2)cc1 [Sulfathiazole] (20 µM) | 0.979
CC(=O)OCC(=O)[C@@]1(O)CC[C@H]2[C@@H]3CCC4=CC(=O)C=C[C@]4(C)[C@@]3(F)[C@@H](O)C[C@@]21C [Isoflupredone acetate] (20 µM) | 1.02
CC(=O)CCCCn1c(=O)c2c(ncn2C)n(C)c1=O [Pentoxifylline] (20 µM) | 0.995
CCN(CC)CCOC(=O)C1(C2CCCCC2)CCCCC1 [Dicyclomine hydrochloride] (20 µM) | 0.966
CC(=O)OCC(=O)[C@@]1(O)[C@H](C)C[C@H]2[C@@H]3CCC4=CC(=O)C=C[C@]4(C)[C@@]3(F)[C@@H](O)C[C@@]21C [Dexamethasone acetate] (20 µM) | 1.01
Cc1nc2n(c(=O)c1CCN1CCC(c3noc4cc(F)ccc34)CC1)CCCC2O (stereo not given) [Paliperidone] (20 µM) | 1.01
O=C(Nc1cccc2c(=O)cc(-c3nnn[nH]3)oc12)c1ccc(OCCCCc2ccccc2)cc1 [Pranlukast] (20 µM) | 1.07
CCC(Cc1c(I)cc(I)c(N)c1I)C(=O)O (stereo not given) [Iopanoic acid] (20 µM) | 1.13
C/C(=C\C(=O)OCCCCCCCCC(=O)O)C[C@@H]1OC[C@H](C[C@@H]2O[C@H]2[C@@H](C)[C@H](C)O)[C@@H](O)[C@H]1O [Mupirocin] (20 µM) | 0.423
CC(Oc1c(Cl)cccc1Cl)C1=NCCN1 (stereo not given) [Lofexidine] (20 µM) | 1.09
CCOc1ccc(NC(=O)CC(C)O)cc1 (stereo not given) [Bucetin] (20 µM) | 0.985
CN(C)CCc1c[nH]c2ccc(Cn3cncn3)cc12 [Rizatriptan benzoate] (20 µM) | 0.971

SMILES | growth
CC(C)OC(=O)C(C(=O)OC(C)C)=C1SC=CS1 [Malotilate] (20 µM) | 1.07
CC1CS(=O)(=O)CCN1/N=C/c1ccc([N+](=O)[O-])o1 (stereo not given) [Nifurtimox] (20 µM) | 1.03
CC(=O)OCC(=O)[C@@]12OC3(CCCC3)O[C@@H]1C[C@H]1[C@@H]3CCC4=CC(=O)C=C[C@]4(C)[C@@]3(F)[C@@H](O)C[C@@]12C [Amcinonide] (20 µM) | 1.02
OC[C@H]1O[C@@H](c2ccc(Cl)c(Cc3ccc(O[C@H]4CCOC4)cc3)c2)[C@H](O)[C@@H](O)[C@@H]1O [Empagliflozin] (20 µM) | 1
CC(CN(C)C)CN1c2ccccc2Sc2ccccc21 (stereo not given) [Trimeprazine tartrate] (20 µM) | 1.01
CCC(=O)O[C@]1(C(=O)SCF)[C@H](C)C[C@H]2[C@@H]3C[C@H](F)C4=CC(=O)C=C[C@]4(C)[C@@]3(F)[C@@H](O)C[C@@]21C [Fluticasone propionate] (20 µM) | 0.976
OC[C@H]1O[C@@H](n2cnc3cncnc32)[C@H](O)[C@@H]1O [Nebularine] (20 µM) | 0.971
C=C1[C@H](CO)[C@@H](O)C[C@@H]1n1cnc2c(=O)[nH]c(N)nc21 [Entecavir] (20 µM) | 0.934
O=C1CN(/N=C/c2ccc(-c3ccc([N+](=O)[O-])cc3)o2)C(=O)N1 [Dantrolene sodium salt] (20 µM) | 0.986
CN1CCCN=C1/C=C/c1cccs1 [Pyrantel tartrate] (20 µM) | 1.04
C[C@H](CCc1ccccc1)NC[C@H](O)c1ccc(O)c(C(N)=O)c1 [Dilevalol] (20 µM) | 0.978
CN1CCC(=C2c3ccccc3CCc3sccc32)CC1 [Pizotifen malate] (20 µM) | 1.03
CCOC(=O)c1ccc(C#Cc2ccc3c(c2)C(C)(C)CCS3)nc1 [Tazarotene] (20 µM) | 0.951
CCC(=O)OCC(=O)[C@@]1(OC(=O)CC)[C@@H](C)C[C@H]2[C@@H]3CCC4=CC(=O)C=C[C@]4(C)[C@@]3(Cl)[C@@H](O)C[C@@]21C [Beclomethasone dipropionate] (20 µM) | 0.997
CC1=NN(c2ccccc2)C(=O)C1 [Edaravone] (20 µM) | 1.03
CO/N=C(\C(=O)N[C@@H]1C(=O)N2C(C(=O)OCOC(=O)C(C)(C)C)=C(/C=C\c3scnc3C)CS[C@H]12)c1csc(N)n1 [Cefditoren Pivoxil] (20 µM) | 1.11
Nc1ncnc2c1ncn2[C@@H]1O[C@H](CO)[C@@H](O)[C@@H]1O [Vidarabine] (20 µM) | 1.07
O=C(O)c1ccccc1Nc1cccc(C(F)(F)F)c1 [Flufenamic acid] (20 µM) | 0.983
CCc1ccc(CCOc2ccc(CC3SC(=O)NC3=O)cc2)nc1 (stereo not given) [Pioglitazone] (20 µM) | 0.963

Source: the supplement of paper PMC12494721
